In all, about 5,500 compounds went through this assay and about 2,000 (36%) were called active. About 18% were inconclusive and are not listed. Cut-off read from the data, not from the text of the source: active = normalized growth mostly below about 0.91 (no sharp cut-off); inconclusive = no clear call, values can overlap the other calls; inactive = mostly above about 0.92. This is one part of the list.
Assay: chemical genetic growth profiling, strain panel (AID 1159580);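 note: tested at 20 µM; growth read once vehicle control cultures reached saturation at 30 °C; 1 = growth at the plate median or of vehicle wells; lower values mean less growth of the strain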
Details: growth OD

Measured: normalized growth

CC(=O)OC(C)(C)[C@@H]1Cc2cc3ccc(=O)oc3cc2O1
inactive: S. cerevisiae deletion strains, locus YJR066W, strain TOR1, stronger effect = lower value 0.928 | S. cerevisiae deletion strains, locus YJR075W, strain HOC1, stronger effect = lower value 0.992 | S. cerevisiae deletion strains, locus YKL009W, strain mrt4, stronger effect = lower value 1.03 | S. cerevisiae deletion strains, locus YKL068W, stronger effect = lower value 1.01 | S. cerevisiae deletion strains, locus YKL085W, strain MDH1 (second series), stronger effect = lower value 0.998 | S. cerevisiae deletion strains, locus YKL085W, strain MDH1, stronger effect = lower value 0.998 | S. cerevisiae deletion strains, locus YKL160W, strain elf1, stronger effect = lower value 1.02 | S. cerevisiae deletion strains, locus YKL190W, strain CNB1, stronger effect = lower value 1.01 | S. cerevisiae deletion strains, locus YKR001C, strain vps1, stronger effect = lower value 1 | S. cerevisiae deletion strains, locus YKR026C, strain gcn3, stronger effect = lower value 0.957 | S. cerevisiae deletion strains, locus YKR091W, strain srl3, stronger effect = lower value 0.975 | S. cerevisiae deletion strains, locus YLL001W, strain dnm1, stronger effect = lower value 0.984 | S. cerevisiae deletion strains, locus YLL026W, stronger effect = lower value 0.97 | S. cerevisiae deletion strains, locus YLL041C, strain sdh2, stronger effect = lower value 0.984 | S. cerevisiae deletion strains, locus YLR027C, strain aat2, stronger effect = lower value 0.962 | S. cerevisiae deletion strains, locus YLR039C, strain RIC1, stronger effect = lower value 1.07 | S. cerevisiae deletion strains, locus YLR058C, strain SHM2, stronger effect = lower value 0.999 | S. cerevisiae deletion strains, locus YLR102C, strain apc9, stronger effect = lower value 1 | S. cerevisiae deletion strains, locus YLR113W, strain HOG1, stronger effect = lower value 1.04 | S. cerevisiae deletion strains, locus YLR221C, strain rsa3, stronger effect = lower value 1.01 | S. cerevisiae deletion strains, locus YLR258W, strain gsy2, stronger effect = lower value 0.951 | S. cerevisiae deletion strains, locus YLR262C, strain YPT6 (second series), stronger effect = lower value 1.01 | S. cerevisiae deletion strains, locus YLR262C, strain YPT6, stronger effect = lower value 1.07 | S. cerevisiae deletion strains, locus YLR268W, strain sec22, stronger effect = lower value 1.04 | S. cerevisiae deletion strains, locus YLR320W, strain mms22, stronger effect = lower value 0.956 | S. cerevisiae deletion strains, locus YLR330W, strain CHS5, stronger effect = lower value 1 | S. cerevisiae deletion strains, locus YLR342W, strain FKS1 (second series), stronger effect = lower value 0.994 | S. cerevisiae deletion strains, locus YLR342W, strain FKS1, stronger effect = lower value 0.969 | S. cerevisiae deletion strains, locus YLR357W, strain rsc2, stronger effect = lower value 0.971 | S. cerevisiae deletion strains, locus YLR370C, strain arc18, stronger effect = lower value 0.973 | S. cerevisiae deletion strains, locus YLR371W, strain rom2, stronger effect = lower value 1.03 | S. cerevisiae deletion strains, locus YLR384C, strain iki3, stronger effect = lower value 0.979 | S. cerevisiae deletion strains, locus YLR418C, strain cdc73, stronger effect = lower value 0.975 | S. cerevisiae deletion strains, locus YML016C, strain PPZ1, stronger effect = lower value 0.999 | S. cerevisiae deletion strains, locus YML032C, strain rad52, stronger effect = lower value 0.987 | S. cerevisiae deletion strains, locus YML120C, strain ndi1, stronger effect = lower value 0.99 | S. cerevisiae deletion strains, locus YML124C, strain tub3, stronger effect = lower value 0.994 | S. cerevisiae deletion strains, locus YMR058W, strain fet3, stronger effect = lower value 0.969 | S. cerevisiae deletion strains, locus YMR078C, strain ctf18, stronger effect = lower value 1.01 | S. cerevisiae deletion strains, locus YMR125W, strain sto1, stronger effect = lower value 0.941 | S. cerevisiae deletion strains, locus YMR129W, stronger effect = lower value 0.962 | S. cerevisiae deletion strains, locus YMR205C, strain PFK2, stronger effect = lower value 0.915 | S. cerevisiae deletion strains, locus YMR223W, strain ubp8, stronger effect = lower value 0.982 | S. cerevisiae deletion strains, locus YMR231W, strain pep5, stronger effect = lower value 0.968 | S. cerevisiae deletion strains, locus YMR263W, strain SAP30, stronger effect = lower value 0.997 | S. cerevisiae deletion strains, locus YMR307W, strain GAS1, stronger effect = lower value 1.03 | S. cerevisiae deletion strains, locus YNL067W, strain RPL9B, stronger effect = lower value 0.999 | S. cerevisiae deletion strains, locus YNL071W, strain lat1, stronger effect = lower value 0.985 | S. cerevisiae deletion strains, locus YNL183C, strain NPR1, stronger effect = lower value 0.983 | S. cerevisiae deletion strains, locus YNL209W, strain ssb2, stronger effect = lower value 0.975 | S. cerevisiae deletion strains, locus YNL233W, strain BNI4, stronger effect = lower value 0.988 | S. cerevisiae deletion strains, locus YNL248C, strain rpa49, stronger effect = lower value 1.02 | S. cerevisiae deletion strains, locus YNL250W, strain rad50, stronger effect = lower value 1.01 | S. cerevisiae deletion strains, locus YNL271C, strain bni1, stronger effect = lower value 1 | S. cerevisiae deletion strains, locus YNL298W, strain CLA4, stronger effect = lower value 1.01 | S. cerevisiae deletion strains, locus YNL307C, strain MCK1, stronger effect = lower value 1 | S. cerevisiae deletion strains, locus YNL322C, strain KRE1 (second series), stronger effect = lower value 0.951 | S. cerevisiae deletion strains, locus YNR049C, strain mso1, stronger effect = lower value 0.955 | S. cerevisiae deletion strains, locus YNR052C, strain pop2, stronger effect = lower value 1 | S. cerevisiae deletion strains, locus YOL012C, strain htz1 0.921 | S. cerevisiae deletion strains, locus YOL147C, strain pex11, stronger effect = lower value 0.997 | S. cerevisiae deletion strains, locus YOR001W, strain rrp6, stronger effect = lower value 1.01 | S. cerevisiae deletion strains, locus YOR061W, strain CKA2, stronger effect = lower value 1.01 | S. cerevisiae deletion strains, locus YOR069W, strain VPS5, stronger effect = lower value 1 | S. cerevisiae deletion strains, locus YOR070C, strain gyp1, stronger effect = lower value 0.995 | S. cerevisiae deletion strains, locus YOR080W, strain dia2, stronger effect = lower value 0.982 | S. cerevisiae deletion strains, locus YOR083W, strain WHI5, stronger effect = lower value 1.02 | S. cerevisiae deletion strains, locus YOR106W, strain vam3, stronger effect = lower value 1.02 | S. cerevisiae deletion strains, locus YOR136W, strain idh2, stronger effect = lower value 0.999 | S. cerevisiae deletion strains, locus YOR144C, strain elg1, stronger effect = lower value 1 | S. cerevisiae deletion strains, locus YOR184W, strain ser1, stronger effect = lower value 0.968 | S. cerevisiae deletion strains, locus YOR231W, strain MKK1, stronger effect = lower value 0.963 | S. cerevisiae deletion strains, locus YOR265W, strain rbl2, stronger effect = lower value 0.976 | S. cerevisiae deletion strains, locus YOR270C, strain vph1, stronger effect = lower value 0.935 | S. cerevisiae deletion strains, locus YOR290C, strain snf2, stronger effect = lower value 0.916 | S. cerevisiae deletion strains, locus YOR316C, strain cot1, stronger effect = lower value 0.995 | S. cerevisiae deletion strains, locus YPL051W, strain arl3, stronger effect = lower value 1 | S. cerevisiae deletion strains, locus YPL078C, strain atp4, stronger effect = lower value 0.993 | S. cerevisiae deletion strains, locus YPL106C, strain sse1, stronger effect = lower value 0.946 | S. cerevisiae deletion strains, locus YPL240C, strain hsp82, stronger effect = lower value 0.995 | S. cerevisiae deletion strains, locus YPL241C, strain CIN2, stronger effect = lower value 0.996 | S. cerevisiae deletion strains, locus YPL256C, strain CLN2, stronger effect = lower value 0.962 | S. cerevisiae deletion strains, locus YPR119W, strain clb2, stronger effect = lower value 1.02 | S. cerevisiae deletion strains, locus YPR141C, strain kar3, stronger effect = lower value 1 | S. cerevisiae deletion strains, locus YPR163C, strain tif3, stronger effect = lower value 1 | S. cerevisiae deletion strains, locus YPR167C, strain met16, stronger effect = lower value 1 | S. cerevisiae deletion strains, strain wtn01, stronger effect = lower value 1.01 | S. cerevisiae strains, strain wild type, stronger effect = lower value 1
